The values that follow come from PubChem BioAssay AID652126 (The Scripps Research Institute Molecular Screening Center, 2013).

Screen size: about 370,000 compounds; about 3,700 (1%) were called active. The sample as a whole holds a higher share of actives than the screen did. Unmarked numbers belong to inactive results.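 Rule for the calls: active = activation above the mean over all tested compounds plus 3 SD (cut at about 0.9% in these data); inactive = the rest.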

The test system of this assay is Nuclear hormone receptor DAF-12 (Strongyloides stercoralis). Briefly: ssDAF-12 driven luciferase reporter activation – cell-based, luminescence, HEK293, GRIP1 co-expression, lit1-tk-luc, primary screen (AID 652126).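 Note: 0% = DMSO-only wells and 100% = 3 µM delta7-dafachronic acid wells.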 The settings on record: HEK293 ssDAF-12/GRIP1 lit1-tk-luc reporter, at 6.8 µM, active compounds read high, % of 3 µM dafachronic acid response. (In general: Reporter assays use an easily measured gene product as a stand-in for the process of interest.)
For the molecule `COC(=O)C[C@@H]1CC[C@@H]2[C@H](COc3ccc(NC(=O)c4cccc(F)c4)cc3C(=O)N2C)O1`, the activation was -1.32%. Turning to `Cc1ccc(C(=O)N/N=C/c2sc(=O)n(Cc3cccc(C(=O)O)c3)c2Cl)cc1`, the activation is 0.05%. The same measure for `CC1=NN(/C(=N\c2nnc(C)s2)Nc2ccccc2)[C@H](c2ccc(C)cc2)S1`: -1.96%; for `COc1cccc(/C=C2\CC3(OC(C)=O)CCCN2C3)c1` (stereo not given): -1.47%; for `Cc1ccc(NC(=O)c2cc3ccccc3o2)cc1`: 2.98% (active). With `COc1ccc(Nc2ccc3ccccc3c2)cc1`, the activation is 2.46% (active).

`CC(c1nnc(SCC(=O)Nc2sccc2C#N)n1-c1ccc(Cl)cc1)N(C)C` (stereo not given): the activation is -0.72%.

As for `Cc1cc(C)cc(NC(=O)N2CCC(N(C)CCC(C)C)CC2)c1`, the activation was -1.43%.

`N#Cc1c(C(F)(F)F)cc(-c2ccc(Cl)cc2)nc1SCC(=O)O`: the activation is 1.77% (active). The same measure for `COC(=O)c1sccc1N/N=C(\C)c1ccc(F)c(Cl)c1`: -1%. For `Cc1cccc(C(=O)Nc2c(-c3ccc(F)cc3)nc3ncccn23)c1`, the activation was -1.19%.

`O=C(CN1CCCc2ccccc21)NCc1ccc(F)cc1`: the activation is 1.32% (active). The same measure for `CCN(Cc1ccccc1)C(=O)CSc1nc(C)cc2c1C(=O)OC2`: -0.86%; for `Cc1c(C(=O)NC2CCCCC2)oc2ccccc12`: -0.81%; for `COc1cccc(NC(=O)c2cc(S(=O)(=O)N3CCc4ccccc43)cn2C)c1`: -1.71%. Take `CC1CCN(C(=O)CCNC(=O)c2ccccc2)CC1`: the activation is -0.14%. Take `CCN(CCCNC(=O)C1CCN(S(=O)(=O)c2cnc[nH]2)CC1)c1ccccc1`: the activation is -1.52%. `CCOc1ncccc1C(=O)Nc1ccc(S(=O)(=O)Nc2nc(C)cc(C)n2)cc1`: the activation was -0.22%. The same measure for `CCN(CCNC(=O)C1=C(C)C(=O)OC12CCC(C)CC2)c1ccccc1` (stereo not given): 3.96% (active); for `CN1C(=O)/C(=N/OC(=O)c2ccccc2Br)c2ccccc21`: -1%; for `CCCOc1ccc(NC(=O)CC2C(=O)N(C)C(=S)N2Cc2ccc3c(c2)OCO3)cc1` (stereo not given): -1.45%.

Take `CCOC(=O)[C@@]12CCC3=C1N(CCC3)C(=O)[C@H](CC(=O)N1CCN(C(=O)c3ccco3)CC1)C2`: the activation is -0.8%.

Turning to `COc1ccc(C2c3[nH]c4ccccc4c3CCN2CCCn2cccn2)cc1C` (stereo not given), the activation was 0.43%. As to `Cc1ccccc1NC(=O)C1CCN(c2ncccn2)CC1`, the activation was 0.24%. As to `OCCC1CN(Cc2cnc(-c3ccccc3)s2)CCN1CCc1ccccc1` (stereo not given), the activation was -1.41%.
